Assay results as given in PubChem BioAssay AID689 (Sanford-Burnham Center for Chemical Genomics, 2007).
Out of some 62,000 compounds screened, about 80 (0.1%) were called active. The rule behind the calls is not given here. Not all results are given here. Results with a measured potency or affinity are listed apart.

Target: Ephrin type-A receptor 4 (Mus musculus) (UniProt Q03137)
Assay: EphA4 ligand-binding antagonists – biochemical, colorimetric, mouse EphA4, primary screen (AID 689)
Conditions: EphA4-AP binding to KYL peptide, pNPP A405, at 10 µM, active compounds read high

Chain of Ephrin type-A receptor 4 (Mus musculus) (Q03137 whole entry, looked up): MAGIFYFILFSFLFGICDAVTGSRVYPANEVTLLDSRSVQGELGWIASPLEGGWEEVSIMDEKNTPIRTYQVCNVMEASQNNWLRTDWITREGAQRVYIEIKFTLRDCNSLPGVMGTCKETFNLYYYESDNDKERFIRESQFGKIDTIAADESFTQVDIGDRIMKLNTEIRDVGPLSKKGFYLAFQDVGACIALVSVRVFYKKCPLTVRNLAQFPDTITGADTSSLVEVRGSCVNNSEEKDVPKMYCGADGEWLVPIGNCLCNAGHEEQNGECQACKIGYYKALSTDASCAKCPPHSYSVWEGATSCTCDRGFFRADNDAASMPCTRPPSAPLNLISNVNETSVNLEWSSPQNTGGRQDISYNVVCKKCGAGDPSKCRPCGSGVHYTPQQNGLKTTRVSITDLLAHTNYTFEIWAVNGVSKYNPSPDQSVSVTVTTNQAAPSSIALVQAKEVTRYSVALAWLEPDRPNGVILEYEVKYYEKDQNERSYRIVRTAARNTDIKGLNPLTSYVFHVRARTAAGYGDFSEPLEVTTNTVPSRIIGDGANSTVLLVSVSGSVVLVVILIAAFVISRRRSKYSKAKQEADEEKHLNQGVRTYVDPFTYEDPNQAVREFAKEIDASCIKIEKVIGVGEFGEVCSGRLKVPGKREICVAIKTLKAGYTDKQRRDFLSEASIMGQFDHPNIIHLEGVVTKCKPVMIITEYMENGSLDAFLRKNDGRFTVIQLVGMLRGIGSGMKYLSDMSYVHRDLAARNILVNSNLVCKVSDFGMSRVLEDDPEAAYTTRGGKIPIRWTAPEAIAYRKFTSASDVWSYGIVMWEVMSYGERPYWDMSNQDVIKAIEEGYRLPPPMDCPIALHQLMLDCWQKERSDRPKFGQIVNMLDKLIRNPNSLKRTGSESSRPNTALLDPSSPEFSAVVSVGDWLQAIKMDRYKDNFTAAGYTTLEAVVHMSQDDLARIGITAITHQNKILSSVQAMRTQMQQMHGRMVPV

inhibition, inactive:
Oc1c(/C=N/c2ncn[nH]2)ccc2ccccc12 -0.6%, O=c1oc2ccccc2c(O)c1/C=N/c1ccccn1 -4.8%, Cc1ccc(CNC(=O)C2CCCCC2C(=O)O)cc1 (stereo not drawn) -8.9%, COc1cc(C(=O)Nc2c(-c3ccccc3)c3cc(Br)ccc3[nH]c2=O)cc(OC)c1OC -0.5% [this sample at 5 µg/mL], COc1ccc(OC)c(NC(=O)Cn2c(-c3ccc(Cl)cc3)noc2=O)c1 -3.5%, CCCC(=O)N1CCN(c2ccc(NC(=O)c3ccccc3)cc2)CC1 -0.5%, COc1ccc(NC(=O)CN2C(=O)C(C)Oc3ccccc32)cc1 (stereo not drawn) -3%, O=CNCCCc1nc2ccccc2n1Cc1ccccc1 7.7%, CCn1c2ccccc2c2nc3cc(S(=O)(=O)N4CCOCC4)ccc3nc21 32.3%, O=[N+]([O-])c1cccc(S(=O)(=O)N2CCOCC2)c1 2.9% [this sample at 5 µg/mL], O=C(NC1CCCC1)c1ccc2nc(-c3ccco3)c(-c3ccco3)nc2c1 18.8%, O=C(NCc1ccccc1)c1ccc2nccnc2c1 -12.5%, COc1ccc(CCNC(=O)c2ccc3nc(-c4ccco4)c(-c4ccco4)nc3c2)cc1OC 24.1%, O=C(NCc1ccccc1)c1cccc(NC(=O)c2ccco2)c1 -2.1%, CCOC(=O)N1CCC(NC(=O)c2cc(C)c3c(C)nn(-c4ccccc4)c3n2)CC1 -3.2%, COc1c(Cl)cc(C(=O)Nc2cccc3ccccc23)cc1Cl -13.9% [this sample at 5 µg/mL], CCc1nc(SCc2nc3ccccc3[nH]2)c2oc3ccccc3c2n1 12.7%, Cc1sc(NC(=O)CN(C)C2CCCCC2)nc1-c1ccc2c(c1)CCN2S(=O)(=O)c1ccccc1 -7%, O=C(Cc1ccc(F)cc1)Nc1ccccc1Br -10% [this sample at 5 µg/mL], CCOC(=O)c1c(C)oc2ccc(OC(=O)c3ccccc3OC)cc12 -1% [this sample at 5 µg/mL], CCOC(=O)c1cc(OC(=O)c2ccccc2)n(-c2ccccc2)n1 0.3%, Cc1onc(-c2ccccc2Cl)c1C(=O)Nc1ccccc1N1CCOCC1 4%, Cc1nn(-c2ccc(Cl)cc2)c2sc(C(=O)N3CCN(C(=O)c4ccco4)CC3)cc12 -24.1%, CCCCc1nnc(SCc2ccc(OCC)cc2)n1N -2.2%, COc1cc2[nH]c3c(N4CCC(C(N)=O)CC4)ncnc3c2cc1OC -14.4%, CCSc1ncnc2c1sc1nc(-c3ccco3)c3c(c12)CC(C)(C)OC3 -1.2%, CSc1nc(N2CCN(CCO)CC2)c2sc3nc(-c4ccco4)c4c(c3c2n1)CCC4 -2.2%, CSc1nc(NCc2ccco2)c2sc3nc(C(C)C)c4c(c3c2n1)CC(C)(C)OC4 -8.5%, CSc1nc(N(C)CCO)c2sc3nc(-c4ccco4)c4c(c3c2n1)CCC4 46.9%, COC(=O)c1c(C)oc2ccc(OCc3ccccc3Br)cc12 -1.2% [this sample at 5 µg/mL], CC1CCN(c2cc(N3CCOCC3)c([N+](=O)[O-])cc2F)CC1 17.1%, c1ccc(-c2nc(-n3nc4ccccc4n3)nc3ccccc23)cc1 -3.4%, CCCCCn1c2nc3ccccc3nc2c2c(=O)n(CC(C)C)cnc21 -9.1%, CCCn1nc(NS(=O)(=O)c2ccccc2)c2cc3ccccc3nc21 -10.6%, CCCCCn1c(N)c(C#N)c2nc3ccccc3nc21 0.7%, CCCn1cnc2c(c1=O)c1nc3ccccc3nc1n2CCc1ccccc1 -9.5%, CCCCn1c2nc3ccccc3nc2c2c(=O)n(C(C)CC)cnc21 (stereo not drawn) 0.6%, CCCCn1c2nc3ccccc3nc2c2c(=O)n(CCC)cnc21 -2.2%, Cn1nc(-c2ccccc2)c2nc3ccccc3nc21 45.4%, COc1cc(NC(=O)c2cnn3c2NC(c2ccc(Br)cc2)CC3C(F)(F)F)cc(OC)c1OC (stereo not drawn) -4.6% [this sample at 5 µg/mL], COc1ccc(-c2c(C(C)=O)c(C)nc3sc4c(c23)NC(c2ccccc2)NC4=O)cc1 (stereo not drawn) -23.5%, CC1(C)CC(=O)C2=C(C1)N(Cc1ccco1)C(=O)NC2(C(F)(F)F)C(F)(F)F -8.1%, Oc1ccc(N2CCN(c3ncnc4sc5c(c34)CCC5)CC2)cc1 -17.1%, COc1ccccc1CNC(=O)c1oc2ccc(S(=O)(=O)N3CCCC3)cc2c1C 2.1%, Cc1[nH]n(CCC#N)c(=O)c1CC(=O)N1CCN(c2ccccc2)CC1 -10.6%, O=C(Nc1ccc2nn(-c3ccccc3)nc2c1)c1ccc(Cl)c([N+](=O)[O-])c1 -18.3% [this sample at 5 µg/mL], CCOC(=O)C(C)(C)C(=O)C(C)(C)C(O)c1ccccn1 (stereo not drawn) -7.7%, CC(C)Cn1c(N)c(C(=O)CSc2nnnn2C)c(=O)n(C)c1=O -12%, Cc1cc2ccccc2n1CCNC(=O)C1CCCC1 0.5%, Cc1ccc(S(=O)(=O)NCCn2c(C)cc3ccccc32)cc1 13.5%, CCOc1ccc(NS(=O)(=O)c2ccc(OC)c(C)c2)cc1 -20.6%, O=C(Nc1nc(-c2ccccc2)c(-c2ccccc2)s1)c1ccc(S(=O)(=O)N2CCCC2)cc1 8.7% [this sample at 5 µg/mL], Cc1ocnc1C(=O)Nc1ccc(Cl)cc1 -10.1%, CC(=O)C12c3ccccc3C(c3ccccc31)C1C(=O)NC(=O)C12 (stereo not drawn) -14.2% [this sample at 5 µg/mL], CCOc1ccc(N(CC(=O)Nc2ccc(Br)cc2)S(=O)(=O)c2ccc(SC)cc2)cc1 -3.8% [this sample at 5 µg/mL], Cc1cc(C)n2nc(SC3CCCCN(C(=O)c4ccc(F)cc4)C3=O)nc2n1 (stereo not drawn) -9.7%, c1ccc(-c2cn3nc4c(nc3n2)CCCC4)cc1 5.2%, Cc1nn2cc(-c3ccccc3)nc2s1 -24.1%, Cc1cc(=O)[nH]c(SCCOc2ccccc2C)n1 -0.8% [this sample at 5 µg/mL], CC1CC(C)CN(C(=O)CSc2nnc(-c3ccc(F)cc3)o2)C1 (stereo not drawn) 8.1%, Cc1ccc(NC(=O)/C(=C\c2ccc([N+](=O)[O-])cc2)NC(=O)c2ccccc2)cc1 -12.9%, Cc1ccc(C(=O)N/C(=C\c2ccc([N+](=O)[O-])cc2)C(=O)NCCc2ccccc2)cc1 1.8%, COc1ccc(NC(=O)/C=C/c2ccccc2Cl)c([N+](=O)[O-])c1 -10.9% [this sample at 5 µg/mL], CC1=N/C(=C\c2ccc([N+](=O)[O-])cc2)C(=O)N1c1ccc(Cl)cc1 22.2%, CC1=N/C(=C\c2ccc([N+](=O)[O-])cc2)C(=O)N1c1ccc(Br)c(C)c1 40.9%, O=C(COc1ccccc1)Nc1ccc(S(=O)(=O)N2CCOCC2)cc1 5.4%, C=C(C)Cn1c(COc2ccccc2)nnc1SCC(=O)O 1.1%, O=C(/C(=C/c1ccccc1[N+](=O)[O-])c1nc2ccccc2[nH]1)c1ccccc1 9% [this sample at 5 µg/mL], CCOC(=O)c1cc(-c2ccc(C=C3C(=O)N(C)C(=O)N(C)C3=O)o2)ccc1Cl 11% [this sample at 5 µg/mL], Cc1ccc(N2C(=O)/C(=C\c3ccc(-c4ccc(Cl)c(C(=O)O)c4)o3)C(=O)NC2=S)cc1 -13.7% [this sample at 5 µg/mL], CN1C(=O)C(=Cc2ccc(-c3ccc(Cl)c(C(=O)O)c3)o2)C(=O)N(C)C1=O 12.8% [this sample at 5 µg/mL], O=C1NC(=O)N(c2ccc(Cl)cc2)C(=O)/C1=C/c1ccc(-c2ccc(Cl)c(C(=O)O)c2)o1 -6.4% [this sample at 5 µg/mL], COc1ccc(/C=C/C(=O)Nc2cccc([N+](=O)[O-])c2)cc1Br 1.9% [this sample at 5 µg/mL], COC(=O)c1cccc(NC(=O)COC(=O)CSc2nc(C)cc(C)n2)c1 -9.9%, Cn1c(SCCOc2ccc(Cl)cc2)nnc1-c1ccncc1 13%, Cc1ccc(CNc2oc(C)nc2C#N)cc1 -0.9%, O=C(NCCOc1ccccc1F)c1cccc2ccccc12 -0.6% [this sample at 5 µg/mL], COC(=O)c1ccc(Cn2cnc3c(cnn3-c3ccc(F)cc3)c2=O)o1 9.4%, Cc1ccc(OCc2nnc(SCC(=O)Nc3sc(C)c(C)c3C#N)n2C)cc1 -5.2%, CCOc1ccc(NC(=O)CSc2nc(C)c3c(c2C#N)CCCC3)cc1 -14.6%, Cc1ccc(/C=C/C2=Cc3c(sc(NC(=O)CSc4n[nH]c(N)n4)c3C#N)C(C)(C)C2)o1 44.8%, Cc1sc(NC(=O)CSc2nnc(C)c(=O)[nH]2)c(C#N)c1C -25.1%, COc1cc(C2N(c3ccc(Cl)c(Cl)c3)C(=O)C3CCCN32)cc(OC)c1OC (stereo not drawn) -1.5%
